Broadly, the ΔTm is the change in melting temperature against a reference sample.

For assay [1], the target named is Bromodomain-containing protein 4 (Homo sapiens) (UniProt O60885). Particulars: Compound concentration 20.0 uM, Protein concentration 2.0 uM, Result type QC Liability.
For assay [2], the target named is T1, Transcription intermediary factor 1-alpha (Homo sapiens) (UniProt O15164).
T1 sequence (whole entry): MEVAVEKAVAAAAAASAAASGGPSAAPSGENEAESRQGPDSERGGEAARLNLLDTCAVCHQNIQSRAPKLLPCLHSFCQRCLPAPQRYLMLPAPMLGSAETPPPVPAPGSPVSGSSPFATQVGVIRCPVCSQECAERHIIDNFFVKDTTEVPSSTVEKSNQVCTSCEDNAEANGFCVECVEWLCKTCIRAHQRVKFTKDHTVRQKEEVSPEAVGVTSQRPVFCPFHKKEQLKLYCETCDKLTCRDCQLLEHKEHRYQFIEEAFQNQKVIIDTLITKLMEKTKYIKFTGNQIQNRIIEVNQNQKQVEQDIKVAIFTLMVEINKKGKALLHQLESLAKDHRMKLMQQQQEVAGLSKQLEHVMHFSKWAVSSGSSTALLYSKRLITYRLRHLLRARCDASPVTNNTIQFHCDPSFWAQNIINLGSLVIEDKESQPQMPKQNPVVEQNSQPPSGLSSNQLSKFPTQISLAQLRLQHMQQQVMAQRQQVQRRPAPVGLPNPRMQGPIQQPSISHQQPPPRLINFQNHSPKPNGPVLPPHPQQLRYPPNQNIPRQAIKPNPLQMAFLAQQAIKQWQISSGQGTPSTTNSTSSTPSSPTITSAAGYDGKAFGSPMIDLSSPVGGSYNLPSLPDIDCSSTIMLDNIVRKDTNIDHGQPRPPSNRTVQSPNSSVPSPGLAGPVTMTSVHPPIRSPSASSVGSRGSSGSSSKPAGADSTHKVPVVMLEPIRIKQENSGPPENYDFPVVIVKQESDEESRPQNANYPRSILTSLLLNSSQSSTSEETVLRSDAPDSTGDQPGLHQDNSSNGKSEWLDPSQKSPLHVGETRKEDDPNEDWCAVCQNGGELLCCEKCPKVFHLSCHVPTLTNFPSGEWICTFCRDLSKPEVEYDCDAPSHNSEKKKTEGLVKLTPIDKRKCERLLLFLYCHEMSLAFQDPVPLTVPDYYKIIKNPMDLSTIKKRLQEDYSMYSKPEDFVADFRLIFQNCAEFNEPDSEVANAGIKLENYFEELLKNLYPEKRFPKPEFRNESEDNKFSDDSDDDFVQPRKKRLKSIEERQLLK
Particulars: Compound concentration 20.0 uM, Protein concentration 2.0 uM, Result type QC Liability.

Turning to `COc1cc(-c2cncc(-c3cnn(C4CCNCC4)c3)c2)cc(OC)c1OC`, the values for the ΔTm in assay [1] and in assay [2] were 0.84 °C and -1.81 °C, respectively.
On to `COc1cccc(Cn2cc(C(=O)Nc3ccc(C)c(S(=O)(=O)N4CCOCC4)c3)c(-c3ccc(C)cc3)n2)c1`, for which the ΔTm in assay [1] was determined as 1.27 °C; in assay [2] it was 4.1 °C.
Consider `COc1c(NC(=O)c2cc3cccc(Oc4ccnc(C(=O)N5CCN(C)CC5)c4)c3n2C)cc(C(C)(C)C)cc1NS(C)(=O)=O`, for which the ΔTm in assay [1] was -2.76 °C; in assay [2], -2.21 °C.
For `CCCCOc1c(C(=O)c2c(F)cc(C)cc2F)c[nH]c2nncc1-2`, the thermal shift (ΔTm) in assay [1] is -0.5 °C; in assay [2] it was -1.46 °C.
For the compound `C[C@H]1CN(C2COC2)CCN1c1ccc(Nc2cc(-c3ccnc(N4CCn5c(cc6c5CC(C)(C)C6)C4=O)c3CO)cn(C)c2=O)nc1`, the ΔTm was -1.88 °C in assay [1] and 0.42 °C in assay [2].
For `Cc1cc(-c2ccnc(Nc3cnn(C)c3)n2)ccc1CNC(=O)N1CC(OC(C)C)C1`, the figures for the ΔTm in assay [1] and in assay [2] were -2.36 °C and 0.22 °C, respectively.
On to `CCn1c(-c2nonc2N)nc2cncc(C(=O)N3CC[C@H](N)C3)c21`, for which the results for the shift in melting temperature (ΔTm) in assay [1] and in assay [2] were -0.13 °C and -1.91 °C, respectively.
With `CCc1c(-c2ccc3[nH]ncc3c2)cnc(N)c1-c1ccc(O)cc1`, the shift in melting temperature (ΔTm) in assay [1] was -1.17 °C; in assay [2] it was -2.74 °C.
The matching figures for `COC(=O)c1ccc2c(c1)NC(=O)/C2=C(\Nc1ccc(-c2nccn2C)cc1)c1ccccc1`: -1.87 °C and -3.33 °C.
As to `CC1=C(C(=O)OCCO)[C@@H](c2ccc(C#N)cc2)NC(=O)N1c1cccc(C(F)(F)F)c1`, the ΔTm in assay [1] was 0.01 °C; in assay [2], 0.4 °C.
As for `O=c1[nH]c(CS[C@H]2CC[C@H](O)CC2)nc2cc(OCC3CC3)cc(F)c12`, the ΔTm in assay [1] is -0.97 °C; in assay [2] it was -3.28 °C.
As to `CN(C)C/C=C/C(=O)Nc1cc2c(Nc3ccc(F)c(Cl)c3)ncnc2cc1OC[C@@H]1CCCO1`, the ΔTm was -0.58 °C in assay [1] and -0.17 °C in assay [2].
For the compound `O=C(O)CCn1c2c(c3ccccc31)C[C@H](NS(=O)(=O)c1ccc(F)cc1)CC2`, the ΔTm in assay [1] was -1.19 °C; in assay [2], -1.73 °C.
With `CN(C)[C@H]1CC[C@H](Nc2ncc3ncnc(Nc4ccc(F)c(Cl)c4)c3n2)CC1`, the ΔTm was -0.7 °C in assay [1] and -1.12 °C in assay [2].
Turning to `COc1cc(Oc2nc(-c3ccc(NC(=O)C4CCOC4)cc3)nn3c(C)nc(C)c23)cc(OC)c1OC` (stereo unspecified), the shift in melting temperature (ΔTm) in assay [1] is -1.75 °C; in assay [2] it was 0.42 °C.
For `N#Cc1c(SCc2csc(-c3ccc(Cl)cc3)n2)nc(N2CCCC2)c(C#N)c1-c1ccc(OCCO)cc1`, the shift in melting temperature (ΔTm) in assay [1] was -0.25 °C; in assay [2], 0.42 °C.
Take `CC(=O)c1c(C)c2cnc(Nc3ccn(C)n3)nc2n(C2CCCC2)c1=O`: the shift in melting temperature (ΔTm) in assay [1] is -0.76 °C; in assay [2], -2.16 °C.
On to `CC(C)Oc1ccc(Cc2ccc(NC3=NCCN3)cc2)cc1`, for which the thermal shift (ΔTm) in assay [1] is -1.86 °C; in assay [2], -0.24 °C.
For `Cn1c(Nc2c(Cl)cccc2Cl)nc2ccc3nc[nH]c(=O)c3c21`, the ΔTm in assay [1] is -3.08 °C; in assay [2], -3.83 °C.
For `CC(C)C(=O)N[C@@H]1CCN(C(=O)Nc2nc3c(s2)-c2nc(-c4ccccc4Cl)ncc2CC3)C1`, in that order: -0.28 °C and -3.41 °C.
With `CCn1c(CNC(=O)c2ncc(C)nc2N)[n+](CC)c2ccc(C(=O)N(C)CCN(C)C)cc21`, the ΔTm was -1.53 °C in assay [1] and -0.01 °C in assay [2].
On to `CN1CCN(c2ccc(Nc3ncc4cc5n(c4n3)C3(CCCCC3)CNC5=O)nc2)CC1`, for which the results for the ΔTm in assay [1] and in assay [2] were -0.66 °C and -0.72 °C, respectively.
In the case of `CS(C)(=O)=Nc1ccc(-c2ccc(-c3nc4[nH]c(O[C@@H]5CO[C@H]6[C@@H]5OC[C@H]6O)nc4cc3Cl)cc2)cc1`, the results for the ΔTm in assay [1] and in assay [2] were 1.46 °C and 0.39 °C, respectively.
Turning to `O=C1CN(c2ccccc2F)C(NCCN2CCOCC2)=C1c1nc2cc(Br)ccc2c(=O)[nH]1`, the ΔTm in assay [1] was -12.3 °C; in assay [2], 0.25 °C.
`CCCCCCCC/C=C\CCCCCCCC(=O)NCCO`: the ΔTm in assay [1] was -1.73 °C; in assay [2], -2.56 °C.
For `CC1CCN(C(=O)[C@@H](CCn2cccc2C#N)NS(=O)(=O)c2cccc3[nH]ccc23)CC1`, in that order: -1.03 °C and 0.52 °C.
Consider `CN(C(=O)c1ccccc1)c1ccc2c(c1)[nH]/c(=N\C(=O)c1ccc(Br)s1)n2CCC(N)=O`, for which the ΔTm was -2.77 °C in assay [1] and -1.25 °C in assay [2].
Consider `CC[C@@H](C(=O)OC)n1c(=O)c2ccccc2n(Cc2cn(C)c3cccc(C)c23)c1=O`, for which the figures for the ΔTm in assay [1] and in assay [2] were 1.22 °C and 0.71 °C, respectively.
On to `NCC1CCC(CNc2nc(NCc3ccccc3OC(F)(F)F)ncc2[N+](=O)[O-])CC1` (stereo unspecified), for which the ΔTm in assay [1] was -3.36 °C; in assay [2], -1.36 °C.
For `COc1cc(C(=O)NCCOCCOCCOCC(=O)N[C@H](C(=O)N2C[C@@H](O)C[C@H]2C(=O)NCc2ccc(-c3scnc3C)cc2)C(C)(C)C)ccc1Nc1ncc(C(F)(F)F)c(Oc2cccc3c2C(=O)CC3)n1`, in that order: 0.11 °C and 2.2 °C.
As for `CCN(CC)C/C=C/C(=O)Nc1cc2c(Nc3ccc(F)c(Cl)c3)ncnc2cc1OCC1CC1`, the ΔTm in assay [1] is -1.26 °C; in assay [2], -0.54 °C.
As to `CCCCc1c(-c2ccccc2)nc(N)nc1-c1ccc(OCc2ccccc2)c(F)c1F`, the ΔTm in assay [1] is -11.4 °C; in assay [2], -1.94 °C.
`CC1CCN(c2ccnc(NCc3cn(C)cn3)n2)CC1`: the figures for the thermal shift (ΔTm) in assay [1] and in assay [2] were -1.06 °C and -0.77 °C, respectively.
For `CCN1CCN(Cc2ccc(C(=O)Nc3ccc(C)c(Oc4ccc5c(c4)CC(=O)N5)c3)cc2C(F)(F)F)CC1`, in that order: -2.44 °C and -3.11 °C.
Consider `CN(C)[C@H]1C[C@H](n2cnc(-c3ccc(F)cn3)c2-c2ccnc3[nH]ccc23)C1`, for which the thermal shift (ΔTm) in assay [1] is -2.13 °C; in assay [2] it was -2.35 °C.
For `O=C(Nc1cc2cc[nH]c(=O)c2cc1Cl)[C@H]1CNC[C@@H]1c1cccnc1`, in that order: -1.63 °C and -2.69 °C.
The matching figures for `Cc1cccc(-c2[nH]c(CNc3ccccc3F)nc2-c2ccc3ncnn3c2)n1`: -1.53 °C and -2.12 °C.
As for `CN(C)c1ccc(-c2cc3ncccc3c(OCCCCO)n2)cc1`, the ΔTm in assay [1] is -2.64 °C; in assay [2] it was -3.64 °C.

Source of the values: ChEMBL document CHEMBL5308504, “Tm Shift (DSF) assay results for EUbOPEN Chemogenomics Library” (2023).
